PTAP TSG101 blk: qHTS Assay for Iinhibitors of HIV-1 Budding by Blocking the Interaction of PTAP/TSG101 | Tumor susceptibility gene 101 protein (Homo sapiens), Q99816 | Fluorescence polarization, FITC-PTAP peptide / Tsg101 binding | Potency, µM (highest dose often 115 µM), without a hit: top-dose activity change, negative = inhibition, most hits filed as inhibitors | 340,000 tested, under 10 active; active = well fitted inhibition curve with a large enough effect in the main read-out, with a control signal flat, not every such curve was filed as active; inconclusive = small, poorly fitted or top-dose-only effect, or effect the other way, or a change in a side signal; inactive = no such curve, though single readings can be large or run the other way; also: % of control where 0% means no effect
Target sequence (Q99816 whole entry, looked up): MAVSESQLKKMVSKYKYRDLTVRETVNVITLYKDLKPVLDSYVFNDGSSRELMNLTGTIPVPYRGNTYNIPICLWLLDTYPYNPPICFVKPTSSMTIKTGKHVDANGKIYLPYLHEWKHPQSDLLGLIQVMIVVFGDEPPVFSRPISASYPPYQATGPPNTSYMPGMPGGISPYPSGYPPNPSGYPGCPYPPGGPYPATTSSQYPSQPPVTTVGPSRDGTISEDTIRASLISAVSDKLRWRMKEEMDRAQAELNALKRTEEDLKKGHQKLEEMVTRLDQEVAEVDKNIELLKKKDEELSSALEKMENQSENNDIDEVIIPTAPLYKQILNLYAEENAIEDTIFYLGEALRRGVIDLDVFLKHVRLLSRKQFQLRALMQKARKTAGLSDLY
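Compounds were pin-transferred onto Tsg101 binding domain (10 uM final) in HEPES pH 7.5 buffer, then FITC-PTAP peptide was added at 50 nM final. After 20 min at RT, polarization reported peptide displacement across a qHTS concentration series.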
KB-V1 cytotox: qHTS assay for MDR1-selective chemotherapeutics: Primary screen using the drug-selected MDR subline cells KB-V1 | Potency, µM (series often up to 46.1 µM), actives largely listed as cytotoxic | 400,000 tested, 3.4% active | KB-V1 MDR cells viability, CellTiter-Glo, 72 h | AID 1347076, 2019; also: % is scaled to controls: 0 for no effect and ±100 for the full control effect; nearly all actives have a fitted effect of over 60% in size
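Following 72 h at 37 degrees C with compound, KB-V1 cell viability was read by CellTiter-Glo luminescence, medium being phenol-red-free DMEM plus 10% FBS; concentration-response parameters came from normalized, curve-fitted qHTS data.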
MCF10A rereplic: A quantitative high throughput screen for small molecules that induce DNA re-replication in MCF 10a normal breast cells. Potency, µM (titrated, usually from 46.1 µM), for inactives: at the top dose activity, positive = re-replication, actives largely listed as activators. MCF 10A DNA re-replication, Hoechst nuclear intensity, 48 h. AID 624296, 2012. 350,000 tested, 2.9% active; also: % of control where 0% means no effect; nearly all actives have a fitted effect of over 50% in size
SW480 rerep: A quantitative high throughput screen for small molecules that induce DNA re-replication in SW480 colon adenocarcinoma cells | SW480 DNA re-replication, Hoechst DNA content imaging, 48 h | Potency, µM (doses to about 46.1 µM), without a hit: at the top dose re-replication activation, actives largely listed as activators | 340,000 tested, 1.8% active; also: % of control where 0% means no effect; nearly all actives have a fitted effect of over 55% in size
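Readout is total intensity of Hoechst-stained nuclei, excited at 405 nm and collected at 500-530 nm. Compound treatment lasted 48 hr at 37 C in 5% CO2 before staining.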
KB-3-1 tox: qHTS assay for MDR1-selective chemotherapeutics: Primary screen using the parental adenocarcinoma cell KB-3-1; KB-3-1 viability, CellTiter-Glo ATP luminescence, 72 h; Potency, µM (doses to about 46.1 µM), usual class: cytotoxic; 400,000 tested, 1.4% active; also: % is scaled to controls: 0 for no effect and ±100 for the full control effect; nearly all actives have a fitted effect of over 60% in size
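Cytotoxicity measured as CellTiter-Glo luminescence after 72 h at 37 C. Compound titrations were pinned onto drug-naive KB-3-1 parental adenocarcinoma cells grown in DMEM with 10% FBS, and normalized data fitted to concentration-response curves.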
RGS4 inh: Inhibitors of Regulator of G Protein Signaling (RGS) 4: qHTS; Regulator of G-protein signaling 4 (Homo sapiens), P49798; Transcreener GDP fluorescence polarization, RGS4-accelerated GTP hydrolysis; Potency, µM (top dose mostly 114 µM), inactives show at the top dose activity change, negative = inhibition, actives largely listed as inhibitors; 390,000 tested, 0.039% active; AID 504845, 2011; also: % is scaled to controls: 0 for no effect and ±100 for the full control effect; nearly all actives have a fitted effect of over 75% in size
Target sequence (P49798 whole entry, looked up): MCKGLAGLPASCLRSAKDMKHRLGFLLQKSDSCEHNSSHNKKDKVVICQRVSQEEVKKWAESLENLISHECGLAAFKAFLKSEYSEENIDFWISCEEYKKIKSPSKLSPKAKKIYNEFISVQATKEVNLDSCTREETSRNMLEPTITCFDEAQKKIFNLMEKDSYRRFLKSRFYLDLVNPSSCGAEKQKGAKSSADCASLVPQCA
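MLSMR compounds (23 nl, pin-transferred) preincubated 10 min at room temperature with a 500nM (2x) first reagent, then RGS4 at 900nM (2x) plus Transcreener GDP mix added; fluorescence polarization (620/688 nm) read before and after 90 min at 30 °C.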
Starred values were filed as active, the others as inactive; [ ] = dose if it differs, or a comment. Rows were chosen to be rich in hits. Some 6.6% of all compounds tested hit in one or more screens of this group. Unless noted, calls follow the shape of the dose curve; as a rule, active = well fitted curve in the direction sought with a large enough effect; inconclusive = small, poorly fitted or top-dose-only effect, or another doubt; inactive = no such curve, though single readings can be large; an effect the other way counts as inactive or inconclusive. Potency is read from the fitted curve at half-maximal effect.

COCC(=O)OC1CCn2c1nc1c2C(=O)C(C)=C(NC(C)=O)C1=O (configuration not stated) was read as PTAP TSG101 blk 0.2%, KB-V1 cytotox inactive, MCF10A rereplic 9.2µM*, SW480 rerep 1.46µM*, KB-3-1 tox inconclusive and RGS4 inh -37.9%.
Screening CC1CC(C)CN(c2nc3c(c(=O)[nH]c(=O)n3C)n2CCCSc2nc3ccccc3s2)C1 (configuration not stated) returned PTAP TSG101 blk -2.8%, KB-V1 cytotox 4.11µM*, MCF10A rereplic -1.8%, SW480 rerep -7.3%, KB-3-1 tox inactive and RGS4 inh -13.0%.
Screening CN(C)c1ccc(/C=C/c2ccnc3c(N)cccc23)cc1 returned KB-V1 cytotox inactive and KB-3-1 tox inconclusive.
For COc1ccc(CN(C)c2ncnc3sccc23)c(OC)c1OC the results were PTAP TSG101 blk -2.0%, KB-V1 cytotox 4.61µM*, MCF10A rereplic inconclusive, SW480 rerep inconclusive, KB-3-1 tox 8.2µM* and RGS4 inh -16.2%.
`N#Cc1ccc(N2CCN(S(=O)(=O)c3ccc4c(c3)CC(=O)N4)CC2)cc1` gave KB-V1 cytotox inactive and KB-3-1 tox inconclusive.
Cc1cccc2c(C(O)c3c[nH]c4c(C)cccc34)c[nH]c12 was read as KB-V1 cytotox inactive and KB-3-1 tox inactive.
Screening Cc1cc(C(=O)CC#N)c(C)n1-c1ccc(OC(F)F)cc1 returned PTAP TSG101 blk -2.9%, KB-V1 cytotox inconclusive, MCF10A rereplic inconclusive, SW480 rerep -15.0%, KB-3-1 tox inconclusive and RGS4 inh 14.4%.
`Oc1cccc(/C=N/Nc2cc(N3CCOCC3)nc(N3CCOCC3)n2)c1` gave PTAP TSG101 blk 4.9%, KB-V1 cytotox inconclusive, MCF10A rereplic inconclusive, SW480 rerep 5.8µM*, KB-3-1 tox inactive and RGS4 inh -13.2%.
Screening O=C(CSc1nc(CCC2CCCC2)nc2ccccc12)NCc1ccc2c(c1)OCO2 returned PTAP TSG101 blk 1.7%, KB-V1 cytotox inconclusive, MCF10A rereplic 10.3µM*, SW480 rerep -2.7%, KB-3-1 tox inactive and RGS4 inh -21.2%.
COc1cc(CNC2CCCCCCC2)cc(Br)c1OCC#N was read as PTAP TSG101 blk -0.2%, KB-V1 cytotox 23.1µM*, MCF10A rereplic inconclusive, SW480 rerep inconclusive, KB-3-1 tox inactive and RGS4 inh 29.2%.
Screening COc1cccc(N2CCN(C(=O)c3ccc(C)c(NC(=O)c4nsc5ccccc45)c3)CC2)c1 returned KB-V1 cytotox inactive, KB-3-1 tox inactive and RGS4 inh -1.2%.
For C=CCNc1nc(NC2CCN(C)CC2)c2cc(OC)c(OC)cc2n1 the results were KB-V1 cytotox inactive and KB-3-1 tox inconclusive.
CCOc1ccc(-c2nnc(SCC(=O)c3ccc(F)cc3)n2-c2ccccc2)cc1 was read as RGS4 inh -36.6%.
COc1ccccc1C(=O)Nc1nc2ccccc2s1 was read as PTAP TSG101 blk 1.3%, KB-V1 cytotox inconclusive, MCF10A rereplic 16.7%, SW480 rerep -1.0%, KB-3-1 tox inconclusive and RGS4 inh -6.4%.
For CN(C)CCCN(C(=O)c1ccc2c(c1)CCCC2)c1nc2cc3c(cc2s1)OCO3 the results were PTAP TSG101 blk -8.1%, KB-V1 cytotox inactive, MCF10A rereplic 16.4µM*, SW480 rerep inconclusive, KB-3-1 tox inconclusive and RGS4 inh 19.7%.
COC(=O)c1ccccc1NC(=O)CN1CCC(n2nnc3cc(C(F)(F)F)ccc32)CC1 was read as PTAP TSG101 blk -1.1%, KB-V1 cytotox 4.11µM*, MCF10A rereplic inconclusive, SW480 rerep 1.3%, KB-3-1 tox inconclusive and RGS4 inh -28.5%.
`CCOc1ccc(NC(=O)Nc2cccn(Cc3ccccc3)c2=O)cc1` gave PTAP TSG101 blk 0.0%, KB-V1 cytotox 5.8µM*, MCF10A rereplic 16.5%, SW480 rerep 10.4%, KB-3-1 tox inconclusive and RGS4 inh -14.4%.
For CSC1=C(C#N)C(c2ccc(Cl)cc2)C2=C(CC(C)(C)CC2=O)N1 (configuration not stated) the results were PTAP TSG101 blk -3.3%, KB-V1 cytotox 20.6µM*, MCF10A rereplic inconclusive, SW480 rerep 20.6%, KB-3-1 tox inconclusive and RGS4 inh -7.5%.
`O=C(Nc1cccc([S+](=O)([O-])Nc2ccccc2F)c1)c1ccccc1` gave KB-V1 cytotox inactive and KB-3-1 tox inactive.
For O=C(N/N=C1\CCc2ccccc21)c1ccccc1Cl the results were PTAP TSG101 blk -1.2%, KB-V1 cytotox inactive, MCF10A rereplic -0.8%, SW480 rerep 0.8%, KB-3-1 tox inactive and RGS4 inh -0.5%.
`NC(=NCc1ccc(Cl)cc1Cl)NC(=O)c1nc(Cl)c(N)nc1N` gave RGS4 inh 80.0%[56.9 µM].
`Fc1ccccc1CNC(=S)Nc1cccc(C(F)(F)F)c1` gave PTAP TSG101 blk -0.2%, KB-V1 cytotox inconclusive, MCF10A rereplic inconclusive, SW480 rerep 8.3%, KB-3-1 tox inconclusive and RGS4 inh -20.8%.
For O=C(Cc1ccc(S(=O)(=O)N2CCOCC2)s1)Nc1cc(C(F)(F)F)ccc1N1CCCC1 the results were PTAP TSG101 blk 0.0%, KB-V1 cytotox inactive, MCF10A rereplic 2.7%, SW480 rerep inconclusive, KB-3-1 tox inactive and RGS4 inh -10.3%.
`Cc1cccc(CCN(C(=O)c2snc(C(N)=O)c2N)C(C(=O)NCC2CCCO2)c2ccc(F)cc2)c1` (configuration not stated) gave PTAP TSG101 blk -7.9%, KB-V1 cytotox 20.6µM*, MCF10A rereplic inconclusive, SW480 rerep inconclusive, KB-3-1 tox inactive and RGS4 inh -3.9%.

Source: PubChem BioAssay (National Center for Advancing Translational Sciences (NCATS))
